# Test results as given in PubChem BioAssay.
# The source made the active and inactive calls.
# Experiments:
# [1] = binders of probe aFSTL3 on microarray, primary screen, stem cell growth factor project, biochemical, small-molecule microarray, fluorescence 635/667 (AID 1064); conditions: higher = more signal;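 further: measures binding of the biotinylated anti-FSTL3 antibody to printed compounds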
# [2] = binders from COS7 lysate, DM2A8 probe, primary screen, torsin A project, cell lysate, small-molecule microarray, fluorescence 635/667 (AID 1065); conditions: higher = more signal, COS7 lysate expressing mutant human TOR1A
# [3] = binders of probe aFGF2 on microarray, primary screen, stem cell growth factor project, biochemical, small-molecule microarray, fluorescence 635/667 (AID 1067); conditions: higher = more signal;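 further: measures binding of biotinylated aFGF2 protein to printed compounds on slides; z-score merges feature fluorescence and signal-to-noise across triplicate slides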
# [4] = binders of probe aFGF10 on microarray, primary screen, stem cell growth factor project, biochemical, small-molecule microarray, fluorescence 635/667 (AID 1071); conditions: higher = more signal;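 further: score merges 667 nm spot intensity and signal to noise from triplicate slides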
# [5] = target: Neurogenic locus notch homolog protein 2 (Homo sapiens) (UniProt Q04721); assay: Notch2 binders on small-molecule microarrays, primary screen, biochemical, small-molecule microarray, 635 nm fluorescence, stem cell growth factors (AID 1073); conditions: Notch2 binding, higher = more signal
# [6] = target: Pro-neuregulin-1, membrane-bound isoform (Homo sapiens) (UniProt Q02297); assay: NRG1 binders on small-molecule microarrays, primary screen, psychiatric disease protein project, biochemical, small-molecule microarray, fluorescence 635/667 (AID 1075); conditions: NRG1 binding, 635 nm fluorescence, higher = more signal;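 further: score combines 667 nm spot fluorescence with signal to noise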
# [7] = tested on: Neuregulin-1 EGF-like domain; assay: binders of neuregulin-1 EGF-like domain, primary screen, biochemical, small-molecule microarray, 635 nm fluorescence (AID 1081); conditions: small-molecule microarray binding, higher = more signal;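 further: binding of the protein to compounds printed on small-molecule microarray slides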
# [8] = FRG1 promoter luciferase signal modulators, primary screen, FRG1 inhibition for FSHD, cell-based, C2C12 myotubes, firefly/Renilla luciferase, luminescence (AID 1084); conditions: higher = more signal, called active from +8 up or from −8 down
# [9] = binders of probe aFST on microarray, primary screen, stem cell growth factor project, biochemical, small-molecule microarray, fluorescence 635/667 (AID 1086); conditions: higher = more signal;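 further: score merges 667 nm fluorescence with signal-to-noise of each printed compound spot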
# [10] = binders of probe aHhip on microarray, primary screen, stem cell growth factor project, biochemical, small-molecule microarray, fluorescence 635/667 (AID 1087); conditions: higher = more signal;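 further: score merges spot fluorescence at 667nm with spot signal to noise ratio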
# Sequence of Pro-neuregulin-1, membrane-bound isoform (Homo sapiens) (Q02297 whole entry, looked up, the tested form may be a part, canonical isoform): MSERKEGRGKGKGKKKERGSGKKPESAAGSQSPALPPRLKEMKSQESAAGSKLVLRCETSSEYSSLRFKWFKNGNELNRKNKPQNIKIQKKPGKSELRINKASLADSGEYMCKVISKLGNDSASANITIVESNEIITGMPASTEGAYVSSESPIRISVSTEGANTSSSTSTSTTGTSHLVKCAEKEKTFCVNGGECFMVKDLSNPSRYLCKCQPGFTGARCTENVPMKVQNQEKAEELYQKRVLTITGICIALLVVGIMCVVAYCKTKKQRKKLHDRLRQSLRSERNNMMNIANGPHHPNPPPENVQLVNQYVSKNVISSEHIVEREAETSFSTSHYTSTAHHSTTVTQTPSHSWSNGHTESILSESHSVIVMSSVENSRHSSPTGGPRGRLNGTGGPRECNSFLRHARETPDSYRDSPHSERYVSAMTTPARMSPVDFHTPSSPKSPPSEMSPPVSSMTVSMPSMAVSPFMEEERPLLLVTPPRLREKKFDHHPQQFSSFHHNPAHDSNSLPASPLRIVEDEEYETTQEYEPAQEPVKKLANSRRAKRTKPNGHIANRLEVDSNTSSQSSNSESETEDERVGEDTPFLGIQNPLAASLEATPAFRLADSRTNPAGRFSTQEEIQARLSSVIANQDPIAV
# Sequence of Neurogenic locus notch homolog protein 2 (Homo sapiens) (Q04721 whole entry, looked up, canonical isoform): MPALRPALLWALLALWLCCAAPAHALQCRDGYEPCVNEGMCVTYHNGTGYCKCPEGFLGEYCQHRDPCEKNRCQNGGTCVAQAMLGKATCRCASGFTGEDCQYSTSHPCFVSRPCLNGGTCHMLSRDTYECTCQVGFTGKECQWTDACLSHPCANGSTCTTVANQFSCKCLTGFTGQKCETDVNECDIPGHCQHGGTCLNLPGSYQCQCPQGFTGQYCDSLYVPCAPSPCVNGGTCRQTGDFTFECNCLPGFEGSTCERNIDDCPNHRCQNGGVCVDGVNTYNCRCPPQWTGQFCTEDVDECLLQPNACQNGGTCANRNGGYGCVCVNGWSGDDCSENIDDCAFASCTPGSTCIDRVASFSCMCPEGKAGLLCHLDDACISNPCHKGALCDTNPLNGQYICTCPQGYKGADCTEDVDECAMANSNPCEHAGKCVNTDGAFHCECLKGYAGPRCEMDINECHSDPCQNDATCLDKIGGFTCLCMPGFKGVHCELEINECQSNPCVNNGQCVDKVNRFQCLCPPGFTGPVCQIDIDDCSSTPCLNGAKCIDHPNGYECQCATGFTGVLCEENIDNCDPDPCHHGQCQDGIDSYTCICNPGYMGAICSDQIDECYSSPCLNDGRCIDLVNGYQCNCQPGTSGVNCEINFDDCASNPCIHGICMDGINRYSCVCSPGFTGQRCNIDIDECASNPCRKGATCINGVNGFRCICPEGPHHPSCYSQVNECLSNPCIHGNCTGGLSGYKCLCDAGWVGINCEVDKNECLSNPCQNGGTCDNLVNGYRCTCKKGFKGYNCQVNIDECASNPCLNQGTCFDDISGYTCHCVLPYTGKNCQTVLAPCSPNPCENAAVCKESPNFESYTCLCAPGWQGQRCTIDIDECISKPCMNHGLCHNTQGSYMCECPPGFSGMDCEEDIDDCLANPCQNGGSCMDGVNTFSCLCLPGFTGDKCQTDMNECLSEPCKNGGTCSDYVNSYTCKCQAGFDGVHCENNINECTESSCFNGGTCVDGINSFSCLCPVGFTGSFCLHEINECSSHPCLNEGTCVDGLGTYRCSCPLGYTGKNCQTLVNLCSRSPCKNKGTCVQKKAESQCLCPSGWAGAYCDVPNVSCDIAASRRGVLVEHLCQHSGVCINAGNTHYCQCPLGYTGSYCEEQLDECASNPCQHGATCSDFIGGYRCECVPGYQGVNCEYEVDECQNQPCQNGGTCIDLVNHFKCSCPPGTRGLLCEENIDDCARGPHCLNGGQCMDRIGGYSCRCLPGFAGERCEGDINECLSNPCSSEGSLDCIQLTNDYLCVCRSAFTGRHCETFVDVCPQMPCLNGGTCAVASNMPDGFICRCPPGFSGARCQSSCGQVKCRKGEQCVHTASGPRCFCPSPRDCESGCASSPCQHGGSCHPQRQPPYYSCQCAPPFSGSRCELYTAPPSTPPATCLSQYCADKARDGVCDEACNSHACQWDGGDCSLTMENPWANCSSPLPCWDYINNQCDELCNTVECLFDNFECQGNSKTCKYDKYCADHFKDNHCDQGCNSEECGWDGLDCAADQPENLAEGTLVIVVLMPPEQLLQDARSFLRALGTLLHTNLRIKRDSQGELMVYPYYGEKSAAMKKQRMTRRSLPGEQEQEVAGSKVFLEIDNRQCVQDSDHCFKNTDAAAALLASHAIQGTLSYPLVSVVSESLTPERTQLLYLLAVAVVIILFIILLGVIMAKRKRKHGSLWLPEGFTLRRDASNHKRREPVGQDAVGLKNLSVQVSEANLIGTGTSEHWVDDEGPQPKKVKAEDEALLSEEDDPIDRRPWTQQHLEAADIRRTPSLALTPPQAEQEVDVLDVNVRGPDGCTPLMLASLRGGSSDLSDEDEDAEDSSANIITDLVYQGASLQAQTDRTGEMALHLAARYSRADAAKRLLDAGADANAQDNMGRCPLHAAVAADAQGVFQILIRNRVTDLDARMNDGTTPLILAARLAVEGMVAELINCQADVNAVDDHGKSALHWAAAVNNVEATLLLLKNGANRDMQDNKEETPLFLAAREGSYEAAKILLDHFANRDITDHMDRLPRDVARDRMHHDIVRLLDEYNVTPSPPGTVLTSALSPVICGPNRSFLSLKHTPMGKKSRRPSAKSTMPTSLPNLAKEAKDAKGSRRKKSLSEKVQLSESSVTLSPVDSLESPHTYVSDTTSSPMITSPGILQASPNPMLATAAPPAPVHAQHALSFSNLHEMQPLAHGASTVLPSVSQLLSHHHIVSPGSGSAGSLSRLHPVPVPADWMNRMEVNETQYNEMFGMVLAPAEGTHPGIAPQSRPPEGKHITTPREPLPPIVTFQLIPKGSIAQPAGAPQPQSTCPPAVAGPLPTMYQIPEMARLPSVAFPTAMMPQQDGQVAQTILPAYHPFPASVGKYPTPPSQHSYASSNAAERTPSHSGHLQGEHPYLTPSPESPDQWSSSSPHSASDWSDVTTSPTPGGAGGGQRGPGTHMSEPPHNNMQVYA
compound,measurement,setting,value
O=C(O)[C@@H]1[C@@H]2C(=O)N(c3ccccc3)C(=O)[C@@H]2C[C@@H]1Sc1ccccc1,composite z-score,[1],0.305
same,composite z-score,[2],-0.534
same,composite z-score,[3],-0.0833
same,composite z-score,[4],0.105
same,composite z-score,[5],-0.0593
same,composite z-score,[6],-0.141
same,composite z-score,[7],0.695
same,z-score,[8],1.06 (inactive)
same,composite z-score,[9],-0.377
same,composite z-score,[10],0.0505
CCOC(=O)C[C@H]1[C@H](OC(=O)c2ccc(-c3ccccc3)cc2)[C@@H](NC(=O)CC(C)C)c2cc(OCCCO)ccc2N1C(=O)c1ccc2ccccc2n1,composite z-score,[1],-0.459
same,composite z-score,[2],0.176
same,composite z-score,[3],-0.149
same,composite z-score,[4],0.205
same,composite z-score,[5],0.458
same,composite z-score,[6],0.491
same,composite z-score,[7],0.76
same,z-score,[8],0.375 (inactive)
same,composite z-score,[9],0.185
same,composite z-score,[10],0.1
CC1=C2[C@@H](CCc3ccccc3)OB(O)C[C@@H]2[C@@H]2C(=O)N(C)C(=O)[C@@H]2C1,composite z-score,[1],-0.366
same,composite z-score,[2],-0.19
same,composite z-score,[3],-0.104
same,composite z-score,[4],0.496
same,composite z-score,[5],0.849
same,composite z-score,[6],1.09
same,composite z-score,[7],-0.0884
same,z-score,[8],1.26 (inactive)
same,composite z-score,[9],0.438
same,composite z-score,[10],-0.171
COCC(=C=CC[C@H](O)c1ccc(OCCO)cc1)CCO,composite z-score,[1],-0.144
same,composite z-score,[2],1.12
same,composite z-score,[3],-0.161
same,composite z-score,[4],0.592
same,composite z-score,[5],0.124
same,composite z-score,[6],1.64
same,composite z-score,[7],1.42
same,z-score,[8],0.461 (inactive)
same,composite z-score,[9],0.0418
same,composite z-score,[10],-0.0618
CCN(CC)c1ccc(N2CC=CC34O[C@@H]5/C=C\CCCOC(=O)C5[C@H]3C(=O)N(C(C)CO)[C@@H]4C2=O)cc1 (stereo not given in full),composite z-score,[1],-0.136
same,composite z-score,[2],-0.207
same,composite z-score,[3],-0.175
same,composite z-score,[4],-0.136
same,composite z-score,[5],-0.0693
same,composite z-score,[6],1.87
same,composite z-score,[7],1.31
same,z-score,[8],-0.768 (inactive)
same,composite z-score,[9],-0.285
same,composite z-score,[10],-0.236
COCCCNC(=O)[C@@]1(Sc2ccc(C)cc2)CC(=O)N(C2Cc3ccccc3C2)[C@@H]1c1ccc(CO)cc1,composite z-score,[1],0.667
same,composite z-score,[2],-1.94
same,composite z-score,[3],-0.16
same,composite z-score,[4],-0.459
same,composite z-score,[5],-1.12
same,composite z-score,[6],1.47
same,composite z-score,[7],1.32
same,z-score,[8],-1.11 (inactive)
same,composite z-score,[9],-0.213
same,composite z-score,[10],-0.164
COc1ccc([C@H]2OC[C@@H]3C[C@H](Cc4ccccc4)C(=O)N32)cc1,composite z-score,[1],-0.458
same,composite z-score,[2],0.7
same,composite z-score,[3],-0.0376
same,composite z-score,[4],0.219
same,composite z-score,[5],0.423
same,composite z-score,[6],-0.465
same,composite z-score,[7],0.684
same,z-score,[8],0.18 (inactive)
same,composite z-score,[9],0.277
same,composite z-score,[10],0.107
[N-]=[N+]=NCc1ccccc1C[C@@]1(C(N)=O)N=C(c2ccc(OCCCO)cc2)O[C@@H]1c1ccccc1,composite z-score,[1],0.218
same,composite z-score,[2],-0.173
same,composite z-score,[3],-0.0592
same,composite z-score,[4],-0.257
same,composite z-score,[5],0.608
same,composite z-score,[6],2.15
same,composite z-score,[7],1.16
same,z-score,[8],-1.67 (inactive)
same,composite z-score,[9],0.249
same,composite z-score,[10],0.107
CC(C)[Si](C#CCCCC#N)(O[C@H](c1ccccc1)c1cn(Cc2ccccc2)nn1)C(C)C,composite z-score,[1],-0.281
same,composite z-score,[2],0.704
same,composite z-score,[3],-0.0728
same,composite z-score,[4],0.335
same,composite z-score,[5],0.879
same,composite z-score,[6],0.048
same,composite z-score,[7],1.13
same,z-score,[8],-2.06 (inactive)
same,composite z-score,[9],0.775
same,composite z-score,[10],0.095
CO[C@H]1O[C@H](CO)[C@@H](OC(=O)CCc2ccccc2)[C@@H]2OC(=O)[C@@H](Cc3ccccc3)C/C=C/C[C@H](Cc3ccccc3)C(=O)O[C@@H]12,composite z-score,[1],-0.0519
same,composite z-score,[2],0.595
same,composite z-score,[3],-0.0962
same,composite z-score,[4],0.242
same,composite z-score,[5],0.185
same,composite z-score,[6],0.438
same,composite z-score,[7],0.756
same,z-score,[8],0.248 (inactive)
same,composite z-score,[9],0.671
same,composite z-score,[10],0.0854
CCC#CCN(Cc1ccccc1Br)[C@H](/C=C/C1CC1)[C@@H](O)Cc1ccccc1,composite z-score,[1],0.689
same,composite z-score,[2],0.131
same,composite z-score,[3],-0.17
same,composite z-score,[4],-0.548
same,composite z-score,[5],-1.46
same,composite z-score,[6],-0.285
same,composite z-score,[7],-0.33
same,z-score,[8],-1.96 (inactive)
same,composite z-score,[9],-0.17
same,composite z-score,[10],-0.169
NC(=O)NCC#Cc1ccc2c(c1)[C@]1(C(=O)N2)[C@H](C(=O)N2CCN(c3ncccn3)CC2)[C@H]2C(=O)O[C@H](c3ccccc3)[C@H](c3ccccc3)N2[C@@H]1c1ccc(O)cc1,composite z-score,[1],-0.141
same,composite z-score,[2],0.143
same,composite z-score,[3],-0.0328
same,composite z-score,[4],0.861
same,composite z-score,[5],1.17
same,composite z-score,[6],0.575
same,composite z-score,[7],0.664
same,z-score,[8],0.234 (inactive)
same,composite z-score,[9],1.1
same,composite z-score,[10],0.141
Cc1ccccc1C(O)C1C=CC2C(=O)NC(=O)C2N1Nc1ccccn1 (stereo not given),composite z-score,[1],0.888
same,composite z-score,[2],0.127
same,composite z-score,[3],-0.129
same,composite z-score,[4],0.0133
same,composite z-score,[5],0.135
same,composite z-score,[6],0.401
same,composite z-score,[7],-0.0441
same,z-score,[8],1.08 (inactive)
same,composite z-score,[9],-0.0817
same,composite z-score,[10],-0.134
O=C1NC(=O)C2C1C=CC(C(O)c1ccco1)N2Nc1ccc(Cl)cc1Cl (stereo not given),composite z-score,[1],0.388
same,composite z-score,[2],-0.13
same,composite z-score,[3],-0.0375
same,composite z-score,[4],-0.0728
same,composite z-score,[5],0.42
same,composite z-score,[6],0.825
same,composite z-score,[7],1.24
same,z-score,[8],1.62 (inactive)
same,composite z-score,[9],0.549
same,composite z-score,[10],-0.126
COC(=O)[C@@]1(Cc2ccc(OC)cc2)[C@H]2c3cc(C(=O)N4CCCC4)n(CCc4c[nH]c5ccc(O)cc45)c3C[C@H]2CN1C(=O)c1ccccc1,composite z-score,[1],0.77
same,composite z-score,[2],0.0885
same,composite z-score,[3],0.155
same,composite z-score,[4],0.897
same,composite z-score,[5],1.7
same,composite z-score,[6],1.44
same,composite z-score,[7],1.37
same,z-score,[8],0.829 (inactive)
same,composite z-score,[9],1.46
same,composite z-score,[10],-0.374
Cc1ccc(S[C@]2(C(=O)NCCN3CCOCC3)CC(=O)N(Cc3ccccc3Cl)[C@@H]2c2ccc(CO)cc2I)cc1,composite z-score,[1],0.75
same,composite z-score,[2],1.78
same,composite z-score,[3],0.0027
same,composite z-score,[4],-0.142
same,composite z-score,[5],-0.675
same,composite z-score,[6],1.15
same,composite z-score,[7],1.04
same,z-score,[8],-2.03 (inactive)
same,composite z-score,[9],-0.387
same,composite z-score,[10],0.302
C=CCNC(=O)[C@H]1[C@@H]2C(=O)O[C@@H](c3ccccc3)[C@@H](c3ccccc3)N2[C@@H](c2ccccc2OCCO)[C@]12C(=O)N(C(=O)OCCOC)c1ccc(C#CC3(O)CCCCCC3)cc12,composite z-score,[1],-0.192
same,composite z-score,[2],0.281
same,composite z-score,[3],0.0376
same,composite z-score,[4],0.434
same,composite z-score,[5],0.776
same,composite z-score,[6],1.04
same,composite z-score,[7],1.2
same,z-score,[8],-2.54 (inactive)
same,composite z-score,[9],0.339
same,composite z-score,[10],0.0176
